Results reported in the supplement of paper PMC4723716.

Test system: Plasmodium falciparum NF54 gametocytes
Assay: viability index relative to DMSO control (fraction); higher = less gametocyte killing
Conditions: 12.5 µM, incubation time: 72 h
Procedure, shortened: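 P. falciparum NF54 gametocytes at stages I–V were treated with compound at 12.5 µM for 72 hr at 37°C under low oxygen in serum-containing medium (0.50% gametocytemia, 1.25% hematocrit), then stained with MitoTracker Red CMXRos and imaged in serum-free medium containing 500 nM dye. The viability index is the gametocyte particle count divided by the plate mean of solvent-only wells.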

[1] = gametocyte stage: Stage I viability index
[2] = gametocyte stage: Stage II viability index
[3] = gametocyte stage: Stage III viability index
[4] = gametocyte stage: Stage IV viability index
[5] = gametocyte stage: Stage V viability index

Row | Structure (SMILES) | viability index [1] | viability index [2] | viability index [3] | viability index [4] | viability index [5]
1 | CCCCCCC(O)(c1ccc(F)cc1)C(CN1CCOCC1)c1ccccc1 (stereo not given) | 0.871 | 0.694 | 0.879 | 0.93 | 0.831
2 | Brc1ccc(Nc2nc3ccccc3nc2Nc2ccc(Br)cc2)cc1 | 0.0192 | 0.00916 | 0.0204 | 0.0222 | 0.104
3 | COc1cc(-c2nc(-c3ccccc3)c(-c3ccccc3)[nH]2)cc(OC)c1O | 0.0446 | 0.247 | 0.358 | 0.532 | 0.221
4 | O=C(Nc1ccccc1O)c1ccc(Oc2cccc(C(=O)Nc3ccccc3O)c2)cc1 | 0.00331 | 0.161 | 0.434 | 0.456 | 0.462
5 | OCCNc1nc(Nc2ccc(Cl)c(Cl)c2)nc2ccccc12 | 0.0254 | 0.246 | 0.665 | 0.484 | 0.442
6 | CCN(Cc1ccccc1)C1CCN(Cc2cc(Br)ccc2O)CC1 | 0.0376 | 0.132 | 0.573 | 0.617 | 0.659
7 | CC1CCN(Cc2c(O)ccc3cc(-c4nc5ccccc5s4)c(=O)oc23)CC1 | 0.706 | 0.705 | 0.925 | 0.864 | 1
8 | CCN(CC)c1ccc(NC(=O)c2cccs2)cc1 | 0.716 | 0.659 | 0.758 | 0.936 | 1.04
9 | CCOc1ccc(-c2nonc2NC(=O)c2cccc(C)c2)cc1OCC | 0.0619 | 0.0773 | 0.0679 | 0.222 | 0.626
10 | O=C(Nc1ccc(CN2CCOCC2)cc1)c1ccc(-c2cc(Cl)ccc2Cl)o1 | 0.302 | 0.64 | 1.15 | 1.04 | 1.04
11 | CN(C)CCCNCc1ccc(-c2ccc(F)c(Cl)c2)o1 | 0.202 | 0.376 | 0.376 | 0.339 | 0.104
12 | CCCCc1c(CCC)c(=N)c2ccccc2n1C | 1.05 | 0.911 | 1 | 0.918 | 0.701
13 | O=C(NC1CCN(Cc2ccccc2)CC1)c1cc(C(=O)NC2CCN(Cc3ccccc3)CC2)cc(C(=O)NC2CCN(Cc3ccccc3)CC2)c1 | 0.0629 | 0.0649 | 0.0393 | 0.0475 | 0.013
14 | CN(C)c1ccc(N=Cc2ccc(N3CCOCC3)cc2)cc1 | 0.955 | 0.834 | 0.927 | 1.01 | 0.896
15 | CCOc1cc(Cl)c(C(C)NC(=O)c2ccccc2)cc1OCC (stereo not given) | 0.728 | 0.781 | 0.819 | 1.03 | 0.901
16 | CCOc1cc2c(cc1OCC)C(c1cc(Cl)c(O)c(OCC)c1)NCC2 (stereo not given) | 0.0402 | 0.163 | 0.539 | 0.829 | 0.922
17 | CCCCOc1ccc(C(=O)Nc2cc(C)on2)cc1 | 1.02 | 0.815 | 0.973 | 0.942 | 0.78
18 | Cc1cc(C)c2c(c1)OCN(Cc1ccccc1Cl)C2 | 0.0442 | 0.13 | 0.569 | 0.663 | 0.615
19 | CCN(CC)CCNc1ccnc2cc3ccccc3cc12 | 0.0323 | 0.0591 | 0.106 | 0.0475 | 0.039
20 | COCCNC(=O)c1ccc(OC2CCN(Cc3ccc(F)c(F)c3)CC2)c(Cl)c1 | 0.672 | 0.812 | 1.07 | 0.979 | 0.901

Row | Structure (SMILES) | viability index [1] | viability index [2] | viability index [3] | viability index [4] | viability index [5]
21 | COc1cc2c3cc1Oc1c(OC)c(OC)cc4c1C(Cc1ccc(O)c(c1)Oc1ccc(cc1)CC3N(C)CC2)N(C)CC4 (stereo not given) | 0.25 | 0.465 | 0.592 | 0.528 | 0.468
22 | CN(C)c1ccc(N2C(N)=NC(N)=NC2(C)C)cc1 | 1.05 | 0.931 | 1.04 | 1.05 | 1.21
23 | CCCc1c(C)nc2ccccc2c1O | 0.634 | 0.705 | 0.844 | 0.72 | 1.02
24 | CCCCOC(=O)c1ccc(Nc2cc(C)nc3ccc(OC)cc23)cc1 | 0.0647 | 0.156 | 0.545 | 0.411 | 0.325
25 | CCCCCCn1c(=N)n(CC(O)COc2cccc(C)c2)c2ccccc21 (stereo not given) | 0.0787 | 0.0425 | 0.0828 | 0.149 | 0.0779
26 | CCC(O)c1ccc(Br)cc1NC(=O)c1cccc(Cl)c1 (stereo not given) | 0.0243 | 0.196 | 0.598 | 0.729 | 0.582
27 | Cc1ccc(Cn2c(N3CCC(C(=O)NCc4cccs4)CC3)nc3ccccc32)cc1 | 0.593 | 0.289 | 0.545 | 0.544 | 0.308
28 | CCN(CC)CCn1c(=N)n(CC(O)c2ccc(Cl)c(Cl)c2)c2ccccc21 (stereo not given) | 0.00552 | 0.057 | 0.0608 | 0.0851 | 0.121
29 | COc1ccc2c(=O)cc(C(Cl)(Cl)Cl)oc2c1 | 0.0166 | 0.146 | 0.512 | 0.623 | 0.56
30 | CCOc1ccccc1NC(=O)CN1CCN(C(=O)c2ccco2)CC1 | 1.06 | 1 | 1.07 | 0.959 | 1.1
31 | O=C(O)C1Cc2c([nH]c3ccccc23)C(c2ccc(Cl)cc2Cl)N1 (stereo not given) | 1.04 | 0.891 | 1.08 | 1.05 | 0.967
32 | COc1cccc(NC(=O)Cn2c(C)c(C#N)c3ccccc32)c1 | 0.0586 | 0.129 | 0.252 | 0.605 | 0.363
33 | COc1ccc(-c2cn3c(C(=O)Nc4ccccc4Cl)c(-c4ccccc4)c4c3n2CCCC4)cc1 | 0.673 | 0.531 | 0.719 | 0.794 | 0.779
34 | COCCn1c(C)nc2ccccc2c1=O | 0.825 | 0.879 | 0.733 | 0.711 | 0.418
35 | CN(C)c1ccc(C=Cc2nc(=O)c3ccccc3o2)cc1 | 0.611 | 0.713 | 0.82 | 0.921 | 0.835
36 | COc1ccc(C(=O)NC(c2ccccc2Cl)c2cc(Cl)c3cccnc3c2O)cc1 (stereo not given) | 0.11 | 0.0824 | 0.167 | 0.241 | 0.221
37 | CCOc1c(Br)cc(C2C(C(=O)OC)=CN(C)C=C2C(=O)OC)cc1OC | 0.344 | 0.243 | 0.353 | 0.38 | 0.649
38 | Cc1cc(=O)oc2c1ccc1oc(C(=O)c3ccccc3)c(C)c12 | 0.948 | 1 | 0.867 | 0.972 | 1.01
39 | COc1nc(Nc2ccc(C(C)C)cc2)nc(OC)n1 | 1.18 | 0.871 | 0.965 | 1.06 | 0.967
40 | CCc1c(C)c(=N)c2ccccc2n1C | 0.725 | 1.01 | 1.24 | 0.988 | 0.791

Row | Structure (SMILES) | viability index [1] | viability index [2] | viability index [3] | viability index [4] | viability index [5]
41 | COc1cccc(O)c1CN1CCC2(CCCN(Cc3ccc(F)cc3)C2)C1 (stereo not given) | 0.0144 | 0.0986 | 0.446 | 0.602 | 0.615
42 | O=c1nc(C=Cc2ccc(Cl)cc2)oc2ccccc12 | 0.874 | 1.01 | 1 | 0.866 | 0.989
43 | OC(CNCC1CCCO1)Cn1c2ccc(Cl)cc2c2cc(Cl)ccc21 (stereo not given) | 0.0685 | 0.0647 | 0.468 | 0.65 | 0.56
44 | Cc1ccc(NC(=O)Nc2cccc(Cl)c2)cc1F | 0.64 | 0.599 | 0.832 | 0.827 | 0.582
45 | Cc1cc(NCCN2CCCCC2)c2ccc3ccccc3c2n1 | 0.0508 | 0.404 | 0.536 | 0.495 | 0.132
46 | CC1CC2=C(CC1CNCCCN(C)C)C(C)(C)CCC2 (stereo not given) | 0.383 | 0.362 | 0.48 | 0.468 | 0.312
47 | O=C1c2ccc3c4c(ccc(c24)C(=O)N1CCCCO)C(=O)N(CCCCO)C3=O | 0.364 | 0.261 | 0.204 | 0.168 | 0.182
48 | Cn1c(=O)n(C)c2cc(CNCCNc3ccnc4cc(Cl)ccc34)ccc21 | 0.49 | 0.57 | 0.597 | 0.75 | 0.494
49 | COc1ccc(C(=O)Nc2nonc2-c2ccc(OC)c(OC)c2)cc1Cl | 0.564 | 0.401 | 0.487 | 0.568 | 0.736
50 | Oc1c(CN2CCN(c3ccccc3F)CC2)cc(Br)c2cccnc12 | 0.0376 | 0.0566 | 0.0353 | 0.0253 | 0.026
51 | O=C(CCl)NCCOc1ccc(Cl)cc1Cl | 0.732 | 0.629 | 0.813 | 0.769 | 0.675
52 | Cc1cccc(-n2ncc3c(=O)[nH]c(-n4nc(C)cc4NC(=O)c4cc5ccccc5o4)nc32)c1 | 0.466 | 0.473 | 0.792 | 0.9 | 0.791
53 | CN(C)c1ccc(-c2nc3cc(N)ccc3[nH]2)cc1 | 0.0873 | 0.566 | 0.962 | 0.939 | 0.725
54 | CC(C)(C)c1ccc(C(=O)Nc2nc3ccccc3s2)cc1 | 0.787 | 0.834 | 0.813 | 0.812 | 0.736
55 | CCOc1ccc2c(c1)CN(Cc1ccc(Cl)cc1)CO2 | 0.0612 | 0.129 | 0.452 | 0.592 | 0.468
56 | Oc1c2c(nc3ccccc13)CCCC2 | 0.828 | 0.959 | 0.985 | 0.87 | 0.961
57 | Cc1ccc(CN2CCC(C(=O)Nc3ccc(-c4cc5ccccc5[nH]4)cc3)CC2)o1 | 0.00663 | 0.313 | 0.43 | 0.422 | 0.396
58 | Cc1cc(C)cc(Nc2cc(C)nc3nc(C(F)(F)F)nn23)c1 | 1.02 | 1.07 | 1.18 | 0.869 | 0.835
59 | COC(=O)c1ccc(C2C3=C(O)CC(c4ccc(F)cc4)CC3=Nc3ccccc3N2C(=O)c2ccccc2)cc1 (stereo not given) | 0.00524 | 0.005 | 0.0149 | 0 | 0
